# Results taken from PubChem BioAssay (NCATS).
# Records with an inconclusive call do not appear. Values without a mark were called inactive. Active and inactive are the calls of the source. Calls follow the shape of the dose curve; as a rule, active = well fitted inhibition curve with a large enough effect; inconclusive = small, poorly fitted or top-dose-only effect; inactive = flat fitted curve, though single readings scatter. Non-standard residues stand in square brackets, D forms with d. Residues, ends and D or L forms follow the SMILES beside them. *: point of attachment. Nva = CCC[C@H](N)C(=O)O; Cbz = O=C(OCc1ccccc1)*
# Tested on: UISO
# Experiment: qHTS assay to identify novel small-molecules to repurpose for Merkel cell carcinoma treatment (AID 1296009); also: nearly all actives have a fitted effect of over 60% in size
# Conditions: MCC and control cell lines, CellTiter-Glo viability, 72 h; series mostly up to 46 µM; activity change, negative = cytotoxicity: at the top concentration
# Summary of the method: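 Cells were treated for 72 hr at 37 degree celsius with compounds in 8- or 11-point dose response. Viability was read by CellTiter-Glo luminescence, normalized to no-cell (cytotoxicity) and DMSO controls.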
# % is scaled to controls: 0 for no effect and ±100 for the full control effect; potency is read from the fitted curve at half-maximal effect.
Structure (SMILES),Potency,"activity change, negative = cytotoxicity"
Cn1cnc(=N)c2[nH]cnc21,5.26 µM (active),
COc1ccnc2[nH]cc(C(=O)C(=O)N3CCN(C(=O)c4ccccc4)C[C@@H]3C)c12,,3.67%
C[C@](Cc1c[nH]c2ccccc12)(NC(=O)OC1C2CC3CC(C2)CC1C3)C(=O)NC[C@H](NC(=O)CCC(=O)O)c1ccccc1 (some centres not stated),,11.2%
CC(=O)NCC(=O)N1[C@H]2CC[C@H]1c1cc(Nc3ncc(C(F)(F)F)c(NC4CCC4)n3)ccc12,7.43 µM (active),
Cc1noc(-c2ccc(CSCCC(=O)O)cc2)c1NC(=O)OC(C)c1ccccc1Cl (configuration not stated),,-3.47%
CC(C(C)N1CC(=O)NC(=O)C1)N1CC(=O)NC(=O)C1 (configuration not stated),,-15.7%
CC(=O)NC(CS)C(=O)O (configuration not stated),,12.5%
O=S(=O)(O)CCSSCCS(=O)(=O)O,,-4.3%
O=C(O)C=Cc1ccc(Cn2ccnc2)cc1,,-4.06%
CC(=O)O[C@H]1C[C@@H]2CC[C@H]3[C@H]4C[C@H]([N+]5(C)CCCCC5)[C@@H](OC(C)=O)[C@@]4(C)CC[C@@H]3[C@@]2(C)C[C@H]1N1CCCCC1,,-4.91%
CC(C)(O)CC[C@@H](O)[C@](C)(O)[C@H]1CC[C@@]2(O)C3=CC(=O)[C@@H]4C[C@@H](O)[C@@H](O)C[C@]4(C)[C@@H]3CC[C@]12C,,-9.15%
CC1(C)CC(O)CC(C)(C)N1[O],,-3.65%
COc1ccc(C(C)=O)c(O)c1,,6.61%
COc1cc(OC)c(NC(=O)Nc2cc(C)on2)cc1Cl,,-6.77%
Cc1cc(C(=O)NOCCO)c(Nc2ccc(I)cc2F)n(C)c1=O,,-1.22%
NC(=O)c1ncn([C@@H]2O[C@H](CO)[C@@H](O)[C@@H]2O)c1O,,10.1%
CN1[C@H]2CC(OC(=O)[C@@H](CO)c3ccccc3)C[C@H]1[C@H]1O[C@H]12 (some centres not stated),,4.59% [at 16.1 µM]
CC(Oc1ccc(O)cc1)(P(=O)(O)O)P(=O)(O)O,,-19.2%
O=C(O)CCCCCC(=O)NN=C1CCCC1,,7.17%

Structure (SMILES),Potency,"activity change, negative = cytotoxicity"
C[C@@H](NCc1cc2ccccc2[nH]1)c1cccc2ccccc12,,0.88%
CCC[C@@H](C=O)NC(=O)[C@H](CC(C)C)NC(=O)[C@H](CC(C)C)NC(=O)OCc1ccccc1 (Cbz-Leu-Leu-[Nva]-aldehyde),2.64 µM (active),
CC(=O)[C@]1(O)Cc2c(O)c3c(c(O)c2[C@@H](O[C@H]2C[C@H](N)[C@@H](O)[C@H](C)O2)C1)C(=O)c1ccccc1C3=O,0.59 µM (active),
CO[C@@H]1[C@@H](O)[C@H](O)[C@@H](n2c3c(Cl)cccc3c3c4c(c5c6cccc(Cl)c6[nH]c5c32)C(=O)NC4=O)O[C@@H]1CO,0.264 µM (active),
CCN(CC)CCNC(=O)c1c(C)[nH]c(C=C2C(=O)Nc3ccc(F)cc32)c1C,6.05 µM (active),
NC1=N[C@H]2[C@H](CS[C@H]2CCCCC(=O)O)N1,,-1.74% [at 16.1 µM]
c1coc(CNc2ncnc3nc[nH]c23)c1,,2.97%
CCCNC(=O)[C@H]1O[C@H]1C(=O)N[C@H](C(=O)N1CCC[C@@H]1C(=O)OC)C(C)CC (some centres not stated),18.7 µM (active),
CC[C@@]1([C@@H]2O[C@@H]([C@H]3O[C@@](O)(CO)[C@H](C)C[C@H]3C)C[C@H]2C)CC[C@H]([C@]2(C)CC[C@]3(C[C@H](O)[C@@H](C)[C@@H]([C@@H](C)[C@@H](OC)[C@H](C)C(=O)O)O3)O2)O1,0.512 µM (active),
CC(=O)O[C@@]12CO[C@H]1C[C@H](O)[C@@]1(C)C(=O)[C@H](O)C3=C(C)[C@@H](OC(=O)C(O)[C@@H](NC(=O)OC(C)(C)C)c4ccccc4)C[C@@](O)([C@@H](OC(=O)c4ccccc4)[C@@H]21)C3(C)C (some centres not stated),,-62.4%
N#Cc1cc(NC(=O)Nc2nnc(-c3ccncc3)s2)ccc1-c1cn[nH]c1,,7.58%
C=C1C(=O)O[C@H]2[C@@H]1CCC(C)=CCC[C@@]1(C)O[C@@H]21,14.8 µM (active),
C[C@H](NCc1ccc2c(c1)nc(NC(=O)c1ccc(-c3cn[nH]c3)s1)n2CCc1ccccc1)C(C)(C)C,6.62 µM (active),
CCCCCCCN(CC)CCCC(O)c1ccc(NS(C)(=O)=O)cc1 (configuration not stated),,-4.04%
O=C(O)C[C@H](O)C[C@H](O)C=Cc1c(C2CC2)nc2ccccc2c1-c1ccc(F)cc1,2.35 µM (active),
O=C(CCCCCCC(=O)Nc1cccnc1)NO,13.2 µM (active),
O=C(C=CC#Cc1cccc(NS(=O)(=O)c2ccccc2)c1)NO,16.6 µM (active),
C=C(C)[C@@H]1CC[C@]2(C(=O)O)CC[C@]3(C)[C@H](CC[C@@H]4[C@@]5(C)CC[C@H](O)C(C)(C)[C@@H]5CC[C@]43C)[C@@H]12,,-2.83%
